Data published in PubChem BioAssay (NCI).
This is part of a sample that, as a whole, favours compounds with a hit. Of some 83,000 tested, about 20% had one in any assay.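 The endpoint reported here, percent growth, reads 100 for growth as untreated, 0 for no net growth and -100 for all cells dead.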 Calls of active or inactive are those of the source. Rule for the calls: active = growth percent below 10; inactive = the rest.

Columns and labels:
Assay in all cases: NCI-60 one-dose screen, 48 h (100 = growth as untreated, 0 = no growth, -100 = all killed)
[1] = tested on: DU-145 prostate; details: 10 µM unless noted
[2] = tested on: K-562 leukemia; details: 10 µM unless noted
[3] = tested on: MALME-3M melanoma; details: 10 µM unless noted
[4] = tested on: MDA-MB-231 breast; details: 10 µM unless noted
[5] = tested on: RXF 393 renal; details: 10 µM unless noted
[6] = tested on: SF-268 CNS; details: 10 µM unless noted
[7] = tested on: SF-295 CNS; details: 10 µM unless noted
[8] = tested on: SF-539 CNS; details: 10 µM unless noted
[9] = tested on: UACC-257 melanoma; details: 10 µM unless noted
[10] = tested on: M14 melanoma; details: 10 µM unless noted
[11] = tested on: HCT-15 colon; details: 10 µM unless noted
[12] = tested on: HT29 colon; details: 10 µM unless noted
[13] = tested on: SNB-75 CNS; details: 10 µM unless noted
[14] = tested on: SNB-19 CNS; details: 10 µM unless noted
[15] = tested on: U251 CNS; details: 10 µM unless noted
[16] = tested on: PC-3 prostate; details: 10 µM unless noted
[17] = tested on: SK-MEL-5 melanoma; details: 10 µM unless noted
[18] = tested on: UACC-62 melanoma; details: 10 µM unless noted
[19] = tested on: LOX IMVI melanoma; details: 10 µM
[20] = tested on: SK-MEL-28 melanoma; details: 10 µM unless noted

Measured: growth

CCNC(=O)Oc1ccc[nH]c1=O
inactive: [1] 117% | [2] 93.4% | [3] 103% | [4] 109% | [5] 116% | [6] 118% | [7] 106% | [8] 98.2% | [9] 97.8% | [10] 102% | [11] 97.9% | [12] 109% | [13] 85.3% | [14] 98.8% | [15] 104% | [16] 96.5% | [17] 95.2% | [18] 96.1% | [19] 99.1% | [20] 125%

Cc1cc(Nc2ccc3c(c2)OCO3)c2cc3c(cc2n1)OCO3
inactive: [2] 36.8% | [3] 24.4% | [4] 32.3% | [6] 37.9% | [9] 75.7% | [11] 19.9% | [12] 15.8% | [13] 25.6% | [15] 19.9% | [16] 10.6% | [17] 22.6% | [18] 34% | [19] 14.3% | [20] 34.2%
active: [1] 3.67% | [5] 6.97% | [7] -62.6% | [8] -15.5% | [10] -16.7% | [14] 0.716%

Nc1ncnc(Nc2ccccc2)n1
inactive: [1] 120% | [2] 98.8% | [3] 124% | [4] 115% | [5] 118% | [6] 112% | [7] 113% | [8] 108% | [9] 108% | [10] 106% | [11] 103% | [12] 108% | [13] 104% | [14] 109% | [15] 111% | [16] 101% | [17] 104% | [18] 115% | [19] 104% | [20] 107%

CCC(=O)C1C(=O)c2ccccc2C1=O
inactive: [1] 113% | [2] 63.7% | [3] 96.8% | [4] 89.8% | [5] 120% | [6] 101% | [7] 96.9% | [8] 106% | [9] 110% | [10] 111% | [11] 113% | [12] 100% | [13] 83.1% | [14] 109% | [15] 105% | [16] 92.2% | [17] 110% | [18] 104% | [19] 98.1% | [20] 120%

CCCCNC(=O)c1ccc(OCC)cc1
inactive: [1] 108% | [2] 112% | [3] 101% | [4] 108% | [5] 109% | [6] 106% | [7] 106% | [8] 104% | [9] 102% | [10] 99.7% | [11] 105% | [12] 107% | [13] 102% | [14] 105% | [15] 99.1% | [16] 90.9% | [17] 103% | [18] 98.2% | [19] 95.2% | [20] 101%

CC(=O)Nc1ncc(S(=O)(=O)c2ccc([N+](=O)[O-])cc2)s1
inactive: [1] 113% | [2] 99.3% | [3] 118% | [4] 123% | [5] 115% | [6] 100% | [7] 112% | [8] 113% | [9] 104% | [10] 97.3% | [11] 105% | [12] 108% | [13] 103% | [14] 114% | [15] 108% | [16] 101% | [17] 113% | [18] 102% | [19] 106% | [20] 111%

Cn1c(=O)c2[nH]c(CCCCC(=O)O)nc2n(C)c1=O
inactive: [1] 110% | [2] 109% | [3] 115% | [4] 110% | [5] 127% | [6] 99.2% | [7] 123% | [8] 106% | [9] 103% | [10] 111% | [11] 107% | [12] 110% | [13] 95.3% | [14] 114% | [15] 106% | [16] 92.4% | [17] 108% | [18] 102% | [19] 99.4% | [20] 118%

CCC(=O)Oc1ccc2ccccc2c1
inactive: [1] 113% | [2] 107% | [3] 93.7% | [4] 90.2% | [5] 105% | [6] 97.5% | [7] 101% | [8] 96.8% | [9] 96.6% | [10] 92.2% | [11] 104% | [12] 104% | [13] 82.4% | [14] 97.9% | [15] 93.9% | [16] 77% | [17] 91.6% | [18] 92.1% | [19] 92.2% | [20] 110%

CCOC(=O)CNC(=O)Sc1ccc(C(C)(C)C)cc1
inactive: [1] 114% | [2] 71.9% | [3] 90.7% | [4] 105% | [5] 118% | [6] 107% | [7] 102% | [8] 94% | [9] 111% | [10] 102% | [11] 94.3% | [12] 114% | [13] 75.7% | [14] 103% | [15] 83.5% | [16] 106% | [17] 107% | [18] 91% | [19] 83.9% | [20] 113%

CC(=O)c1ccc(C)cc1
inactive: [1] 114% | [2] 114% | [3] 90.8% | [4] 114% | [5] 97.6% | [6] 107% | [7] 109% | [8] 114% | [9] 92% | [10] 107% | [11] 113% | [12] 111% | [13] 90.1% | [14] 109% | [15] 108% | [16] 106% | [17] 105% | [18] 105% | [19] 108% | [20] 104%

Cc1ccc(S(=O)(=O)NC(=O)NCCSSCCNC(=O)NS(=O)(=O)c2ccc(C)cc2)cc1
inactive: [1] 110% | [2] 103% | [3] 97.3% | [4] 116% | [5] 102% | [6] 102% | [7] 95.3% | [8] 87.5% | [9] 89.1% | [10] 111% | [11] 96.7% | [12] 108% | [13] 85.5% | [14] 99.4% | [15] 98.6% | [16] 96.6% | [17] 97.8% | [18] 101% | [19] 98.2% | [20] 109%

CCCCOC(=O)c1ccc(NC(=O)CCl)cc1
active: [2] 5.65% | [3] -67.5% | [4] 7.83% | [15] 4.55% | [19] -43.4%
inactive: [1] 78.3% | [5] 89.5% | [6] 35.7% | [7] 90% | [8] 69.9% | [9] 75.5% | [10] 51.2% | [11] 14.9% | [12] 12.8% | [13] 68.9% | [14] 62.6% | [16] 51.7% | [17] 58.7% | [18] 52.9% | [20] 102%

Cc1ccc(N2C(=O)c3cccc4c(N)c(S(=O)(=O)O)cc(c34)C2=O)cc1
inactive: [1] 120% | [2] 103% | [3] 135% | [4] 106% | [5] 111% | [6] 108% | [7] 129% | [8] 107% | [9] 114% | [10] 111% | [11] 105% | [12] 124% | [13] 111% | [14] 112% | [15] 96.7% | [16] 90% | [17] 102% | [18] 97.4% | [19] 95% | [20] 124%

O=C(O)c1c[nH]c2ccccc2c1=O
inactive: [1] 98.6% | [2] 93.1% | [3] 91.9% | [4] 98.1% | [5] 116% | [6] 102% | [7] 104% | [8] 93.9% | [9] 112% | [10] 101% | [11] 110% | [12] 97.6% | [13] 89.9% | [14] 101% | [15] 93.9% | [16] 97.6% | [17] 101% | [18] 101% | [19] 97.2% | [20] 102%

CC1(C)CCC(C)(C)NC(=S)N1
inactive: [1] 107% | [2] 103% | [3] 97.3% | [4] 111% | [5] 112% | [6] 105% | [7] 102% | [8] 105% | [9] 113% | [10] 98.9% | [11] 98.7% | [12] 107% | [13] 105% | [14] 102% | [15] 104% | [16] 100% | [17] 105% | [18] 105% | [19] 96.1% | [20] 109%

Cc1cc(CO)c(O)c(CO)c1
inactive: [1] 115% | [2] 87.3% | [3] 104% | [4] 108% | [5] 112% | [6] 105% | [7] 109% | [8] 110% | [9] 95.8% | [10] 97.6% | [11] 102% | [12] 95.4% | [13] 64.4% | [14] 114% | [15] 98.8% | [16] 101% | [17] 108% | [18] 104% | [19] 90.7% | [20] 108%

O=S(=O)(O)c1cccc2cccnc12
inactive: [1] 120% | [2] 107% | [3] 112% | [4] 120% | [5] 124% | [6] 95.1% | [7] 109% | [8] 109% | [9] 103% | [10] 106% | [11] 117% | [12] 122% | [13] 98.2% | [14] 106% | [15] 113% | [16] 86.8% | [17] 107% | [18] 109% | [19] 107% | [20] 97.3%
